{"source": "PubChem BioAssay (EPA / NIEHS)", "note": "Calls of active or inactive are those of the source. The calls were made as follows: active = hit-call score of the fitted dose curve at least 0.9, where 1 is the maximum; inactive = score below 0.9.", "data": [{"read-out": "Ezrin (EZR), EZR (gene 7430)", "assay": "LTEA_HepaRG_EZR: Life Technologies and Expression Analysis (LTEA) Assay for Ezrin (EZR) using HepaRG (AID 2283491)", "conditions": "mRNA level, 48 h; actives raise or lower the signal", "procedure": "It is a marker of Cellular remodeling.Data from the assay component LTEA_HepaRG_EZR was analyzed into 1 endpoint. This assay endpoint, LTEA_HepaRG_EZR, was analyzed with bidirectional fitting relative to DMSO as the negative control and baseline of activity. Using a type of inducible reporter, measures of mRNA induction for gain or loss-of-signal activity can be used to understand regulation of transcription factor activity. To generalize the intended target to other relatable targets, this assay endpoint is annotated to the membrane protein intended target family, where the subfamily is Cellular remodeling.\nA total of 1060 chemcials from the ToxCast library were tested in eight-point concentration-response experiments. Cell culture and cytotoxicity assays were conducted at Thermo Fisher Scientific's Custom Services facility (Madison, WI). A single lot of human HepaRG cells (Thermo Fisher Scientific, Frederick, MD) was used for the cell culture experiments. 96-well format collagen type I coated plates of human HepaRG cells were prepared using established methods. Briefly, cryopreserved HepaRG cells were thawed, plated at a density of approximately 100,000 cells/well in HepaRG Thaw, Plate, and General Purpose media (HPRG770, Thermo Fisher Scientific), and incubated for 48 hours. 0.5% DMSO was selected as vehicle control to balance the requisite need of DMSO in HepaRG cultures to maintain differentiation (for example, baseline metabolism, proportions of hepatocytes vs. cholangiocytes), while enabling further hepatic receptor pathway activation (for example, PXR and CAR) in response to chemical exposure. 48 hours after plating, the culture medium was replaced with HepaRG Serum-Free Incudtion Media. Cells were exposed to each test chemical in duplicate and maintained in CO2 incubators for another 48 hours. Chemical plates were thawed to room temperature and 200x concentrations of treatment groups were prepared. 8-point conentration-reponse curves were made with the highest exposure at 100 uM, followed by half-log dilutions, all in 0.5% DMSO. Each test plate contained variouse controls, induction positive controls (1mM phenobarbital), cytotoxicity positive controls ([…] aflatoxin B1), vehicle controls (0.5% DMSO), and total lysis controls (0.5% DMSO). Cell morphology images were taken using an Essen IncuCyte FLR automated microscope, with six 96-well plates imaged in about 24 minutes. Images were captured and exported and JPEG files. Spent culture media was transfered to black-well plates for the LDH assay, and remaining media was sorted at -80 C for later use. Cells were treated with RLT buffer and frozen until shipped for gene expression analysis. Total RNA was isolated from the cell suspension in 75 uL of Buffer RLT (Qiagen, Germantown, MD 20874) by Quintiles/Expression Analysis (Durham, NC) using a custom isolation procedure. Total RNA from each plate well was transferred to a preamplification plate. Fluidigm's 96.96 Dynamic ArrayTM (Fluidigm, Amsterdam, the Netherlands) technology was used for gene expression analyses by quantitative reverse transcription polymerase chain reaction (qRT-PCR, performed by Quintiles/Expression Analysis, Durham, NC)89. Standard TaqManTM Assays (Applied Biosystems/ThermoFisher Scientific, Foster City, CA) were used to assess the expression of 93 genes selected based on their selectivity and sensitivity to important hepatic receptors known to be modulated by environmental chemicals; importance in human hepatocyte functionality; and hepatotoxicity. Three \"housekeeping\" endogenous control genes were also included and used for normalization: actin beta (ACTB), Glyceraldehyde 3 phosphate dehydrogenase (GAPDH) and RNA Polymerase II Subunit A (POLR2A). qRT-PCR was conducted according to the manufacturer's protocol.", "values": [{"smiles": "OCc1ccccc1", "outcome": "inactive"}, {"smiles": "O=S1(=O)CCCO1", "outcome": "inactive"}, {"smiles": "NC(=O)N(O)[C@@H]1COc2cc(OCc3ccccc3)ccc21", "outcome": "inactive"}, {"smiles": "CC1(C)C(=O)N(Cl)C(=O)N1Cl", "outcome": "inactive"}, {"smiles": "C[C@]12C=CC(=O)C=C1CC[C@H]1[C@@H]3C[C@@H](O)[C@](O)(C(=O)CO)[C@@]3(C)C[C@H](O)[C@@]12F", "outcome": "inactive"}, {"smiles": "C=CCc1cc(S(=O)(=O)c2ccc(O)c(CC=C)c2)ccc1O", "outcome": "inactive"}, {"smiles": "CC(C)c1nnc2ccc(-c3ocnc3-c3cc(F)ccc3F)cn12", "AC50": "2380 nM (active)"}, {"smiles": "Cn1c(=O)c2[nH]cnc2n(C)c1=O", "outcome": "inactive"}, {"smiles": "c1ccc2cc3ccccc3cc2c1", "outcome": "inactive"}, {"smiles": "NNC(=O)c1ccncc1", "outcome": "inactive"}, {"smiles": "OCC(CO)(CO)CO", "outcome": "inactive"}, {"smiles": "CCCCCCCCCCCCCCCCOS(=O)(=O)O", "outcome": "inactive"}, {"smiles": "CC(C)C(=O)Nc1ccc([N+](=O)[O-])c(C(F)(F)F)c1", "outcome": "inactive"}, {"smiles": "c1ccc2ncccc2c1", "outcome": "inactive"}, {"smiles": "C=CN1CCCC1=O", "outcome": "inactive"}, {"smiles": "CCCc1ccccc1", "outcome": "inactive"}, {"smiles": "CCCCCOC(C)=O", "outcome": "inactive"}, {"smiles": "NC(N)=O", "outcome": "inactive"}, {"smiles": "CCCCCCCCCCCCCCO", "outcome": "inactive"}, {"smiles": "CCn1nc(C)c2c1C(=O)NCC(c1ccc(O)cc1)=N2", "outcome": "inactive"}, {"smiles": "CCCCCCCCCC", "outcome": "inactive"}, {"smiles": "OCCOCCOCCO", "outcome": "inactive"}, {"smiles": "O=C(O)c1cccc(C(=O)O)c1", "outcome": "inactive"}, {"smiles": "Cn1cc[nH]c1=S", "outcome": "inactive"}, {"smiles": "CCCCC(CC)C(=O)OCCOCCOCCOC(=O)C(CC)CCCC", "note": "(stereo not given)", "outcome": "inactive"}, {"smiles": "O=C(NO)C1(NS(=O)(=O)c2ccc(Oc3ccc(F)cc3)cc2)CCOCC1", "outcome": "inactive"}, {"smiles": "OC(CCl)CCl", "outcome": "inactive"}, {"smiles": "CCCCCCCCN(C)C", "outcome": "inactive"}, {"smiles": "O=S(=O)(O)c1ccc(N=Nc2c(O)ccc3cc(S(=O)(=O)O)ccc23)cc1", "outcome": "inactive"}, {"smiles": "CCc1cccc(CC)c1N", "outcome": "inactive"}, {"smiles": "CC(C)CC(C)O", "note": "(stereo not given)", "outcome": "inactive"}, {"smiles": "Cc1ncc([C@@H](CCCCCCc2ccc3c(n2)NCCC3)CC(=O)O)cn1", "outcome": "inactive"}, {"smiles": "CCCOc1ccc(S(=O)(=O)N2CCN(CC)CC2)cc1-c1nc2c(CC)n(Cc3ccccn3)nc2c(=O)[nH]1", "outcome": "inactive"}, {"smiles": "OC[C@H]1O[C@@](CO)(O[C@H]2O[C@H](CO)[C@@H](O)[C@H](O)[C@H]2O)[C@@H](O)[C@@H]1O", "outcome": "inactive"}, {"smiles": "c1ccc(C(O[C@@H]2CCCN(CCc3ccc4c(c3)OCO4)C2)c2ccccc2)cc1", "outcome": "inactive"}, {"smiles": "CCCCCCCC1CCC(=O)O1", "note": "(stereo not given)", "outcome": "inactive"}, {"smiles": "COS(C)(=O)=O", "outcome": "inactive"}, {"smiles": "CCc1ccc(O)c(C(C)(C)C)c1", "outcome": "inactive"}, {"smiles": "CC[C@H](C)C(=O)O[C@H]1C[C@H](O)C=C2C=C[C@H](C)[C@H](CC[C@@H](O)C[C@@H](O)CC(=O)O)[C@H]21", "outcome": "inactive"}, {"smiles": "OC(Cn1cncn1)(Cn1cncn1)c1ccc(F)cc1F", "outcome": "inactive"}]}]}
